Test results taken from PubChem BioAssay (NCI).
The panel holds about 79,000 compounds, 15% with a hit somewhere; the sample as a whole holds those more often. Active and inactive are the calls of the source. No stated cut-off is given here; in the data, active means growth inhibition above about 70%; inactive means the rest.

Columns and labels:
[1] = NCI Yeast Anticancer Drug Screen. Data for the rad50 strain (AID 155);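 further: 0% = growth of vehicle-only cultures of the same strain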; conditions: S. cerevisiae rad50 strain growth inhibition; at 50.0 µM; hits give high values
Procedure, shortened: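 Inhibition values express reduced yeast growth in compound-treated cultures relative to vehicle-treated controls.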

[2] = NCI Yeast Anticancer Drug Screen. Data for the mec2-1 strain (AID 157); conditions: S. cerevisiae mec2-1 strain, at 50.0 µM, hits give high values
Procedure, shortened: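 Compounds were applied to mec2-1 yeast cells. Their growth was then compared with that of vehicle-treated cultures to give growth inhibition.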

[3] = NCI Yeast Anticancer Drug Screen. Data for the sgs1 mgt1 strain (AID 161);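 further: 0% = growth of cultures given vehicle only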; conditions: S. cerevisiae sgs1 mgt1 strain, at 50.0 µM, hits give high values
Procedure, shortened: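 Yeast cells carrying a defined DNA-repair defect were exposed to test compounds. Growth inhibition was measured relative to vehicle-treated controls.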

[4] = NCI Yeast Anticancer Drug Screen. Data for the cln2 rad14 strain (AID 165);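 further: 0% = growth equal to vehicle treated cultures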; conditions: S. cerevisiae cln2 rad14 strain, at 50.0 µM, hits give high values
Procedure, shortened: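 Strain: cln2 rad14 yeast, altered in cell cycle control and DNA damage repair. Read-out: growth inhibition vs vehicle.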

[5] = NCI Yeast Anticancer Drug Screen. Data for the bub3 strain (AID 167); conditions: S. cerevisiae bub3 mutant strain, at 50.0 µM, hits give high values
Procedure, shortened: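 Steps: expose the mutant yeast strain to compound; grow alongside vehicle-treated cultures; measure growth; express inhibition against the vehicle cultures.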

[6] = NCI Yeast Anticancer Drug Screen. Data for the mlh1 rad18 strain (AID 175); conditions: S. cerevisiae mlh1 rad18 strain growth inhibition; at 50.0 µM; hits give high values
Procedure, shortened: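 A repair-deficient yeast strain is exposed to test compound, and growth is scored relative to vehicle-treated controls.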

Measured: growth inhibition

CCOC(=O)c1cc(=O)[nH]c2ccc(OC)cc12
inactive: [1] 17.2% | [2] 22.2% | [3] 2.25% | [4] 35.6% | [5] 11.6% | [6] 7.05%

CCOC(=O)CCCCCSc1n[nH]c(=O)[nH]c1=O
inactive: [1] -7.5% | [2] -11% | [3] -21.9% | [4] 5.75% | [5] 6.15% | [6] -4.2%

O=C(Nc1ccc(Cl)cc1Cl)C(=O)C(C(=O)c1ccc2ccccc2c1)C1OC(=O)c2ccccc21 (stereo unspecified)
inactive: [1] 13.4% | [2] 21.6% | [3] 2.7% | [4] 15.9% | [5] -12.6% | [6] -6.45%

C/C=C1/CC(C)C(C)(O)C(=O)OCC2C(O)CN3CCC(OC1=O)C23 (stereo unspecified)
inactive: [1] 12.4% | [2] -2.3% | [3] -15.5% | [4] -10.3% | [5] -3.85% | [6] -43.6%

Cc1ccc(S(=O)(=O)Nc2ccccc2-c2nc3c(Cl)ccc(Cl)c3c(=O)o2)cc1
inactive: [1] 33.6% | [2] 0.15% | [3] 41.5% | [4] -10.3% | [5] -5.45% | [6] 10.7%

O=C(O)c1cccc2c1-c1ccc(NC(=O)C(Cl)Cl)cc1C2=O
inactive: [1] 31% | [2] -1.65% | [3] -6.85% | [4] -5.7% | [5] 16.1% | [6] 12.1%

O=c1oc2ccc3ccccc3c2c2c1CCCCC2
inactive: [1] -13.9% | [2] -4.05% | [3] -14.8% | [4] -22.1% | [5] -8.05% | [6] -26.5%

Cc1ccccc1OCC(C)OC(N)=O (stereo unspecified)
inactive: [1] 6.1% | [2] -11.4% | [3] 2.1% | [4] -16.4% | [5] 7% | [6] 6.15%

Cc1ccc(Nc2nc(C)c(C(=O)CC(=O)C(=O)Nc3c(C)cccc3C(C)(C)C)s2)cc1
inactive: [1] 14.2% | [2] -17.6% | [3] -0.4% | [4] -19.2% | [5] -1.05% | [6] 2.85%

CCN(CC)CCOC(=O)C(c1ccccc1)C1C=CCCC1 (stereo unspecified)
inactive: [1] 38.8% | [2] 2.6% | [3] 19.1% | [4] -1.15% | [5] -3.1% | [6] 30.4%

CC(C)(C(N)=O)c1ccccc1
inactive: [1] -28.1% | [2] -3.85% | [3] 16.6% | [4] -28.4% | [5] -1.55% | [6] -5.05%

Nc1nc(C(=O)O)c(N=Nc2ccccc2)c(=O)[nH]1
inactive: [1] 31.1% | [2] -10.2% | [3] 7.35% | [4] 24.4% | [5] -16.1% | [6] -20.8%

Cc1ccnc2c1NC(=O)c1cccnc1N2C1CC1
inactive: [1] 2.35% | [2] -1.95% | [3] -8.6% | [4] -9.35% | [5] 6% | [6] 20.8%

CC(=O)C1CC2CCC1C2 (stereo unspecified)
inactive: [1] 10.4% | [2] 12.8% | [3] -8.7% | [4] -12.4% | [5] 1.25% | [6] 7.9%

Cc1ccc(C(C)C)cc1NC(=O)NCCCl
inactive: [1] -9.8% | [2] 10.6% | [3] 2.8% | [4] -33.3% | [5] -9.6% | [6] -6.4%

Nc1ccc(CCCCc2ccc(Cl)cc2Cl)cc1
active: [1] 98.2% | [2] 98.2% | [3] 98.5% | [4] 98.1% | [5] 98% | [6] 98%

CCCNC(=O)Cn1c(C)cc2ccccc21
inactive: [1] 6.55% | [2] 6.25% | [3] 26.2% | [4] 22.7% | [5] 15.4% | [6] -82.5%

CCOc1ccccc1NC(=O)C(=O)C(/C(=N/N)C(=O)OC)c1nc2ccc([N+](=O)[O-])cc2[nH]c1=O (stereo unspecified)
inactive: [1] 16.9% | [2] -10% | [3] 5.7% | [4] 15.4% | [5] -1.35% | [6] 9.25%

NC(=O)NC(=O)c1ccco1
inactive: [1] 52.7% | [2] -1.55% | [3] 28.9% | [4] 17.1% | [5] -1.3% | [6] 16%

COc1ccc2nc(N(C)C)cc(N(C)C)c2c1
inactive: [1] -10.6% | [2] 5.6% | [3] -2.4% | [4] -34.8% | [5] 4.6% | [6] -5%

CCCCc1c(O)c2c(=O)[nH]c(C)nc2oc1=O
inactive: [1] -9.8% | [2] -5.95% | [3] -9.65% | [4] -13.2% | [5] -32.4% | [6] 10.9%

c1ccc2c(c1)C(=C1c3ccccc3-c3ccccc31)c1ccccc1-2
inactive: [1] -6.4% | [2] -18.1% | [3] -0.3% | [4] -34.8% | [5] 6.85% | [6] -2.1%

ClCC[n+]1ccc2ccccc2c1
inactive: [1] 3.95% | [2] 11.6% | [3] -13.4% | [4] -13.8% | [5] -9.05% | [6] -10.7%

CN(/N=C/c1ccccn1)C1=NCCCCN1
inactive: [1] -33.5% | [2] 3.15% | [3] -23.1% | [4] 22.2% | [5] 8.9% | [6] -8.65%

NC1CSc2ccccc2NC1=O (stereo unspecified)
inactive: [1] 20.5% | [2] 31.9% | [3] 7.8% | [4] 9.8% | [5] 22.8% | [6] 33%

CC1=NN(c2nc(N)nc(CCl)n2)C(C)(C)C1
inactive: [1] -8.1% | [2] -0.1% | [3] -6.7% | [4] -4.75% | [5] 17.1% | [6] -77.9%

Cc1cc(S(=O)(=O)Nc2nc(N)n(C)n2)c(S)cc1Cl
inactive: [1] -19.1% | [2] -18.3% | [3] -3.3% | [4] -3.1% | [5] -29.2% | [6] -1.85%

CCCCNC(=O)NC1CC(OC2CC(O)(C(C)=O)Cc3c(O)c4c(c(O)c32)C(=O)c2c(OC)cccc2C4=O)OC(C)C1O (stereo unspecified)
inactive: [1] 30.2% | [2] 14.9% | [3] 22.9% | [4] 0.8% | [5] 1.25% | [6] 29.9%

CC=C/C=C/[C@@H]1O[C@](O)([C@H](CC)C(=O)NC/C=C/C=C(\C)[C@@H](OC)[C@@H](C)[C@@H]2O[C@H](/C=C/C=C/C=C(\C)C(=O)c3c(O)cc[nH]c3=O)[C@H](O)[C@@H]2O)[C@H](O)[C@H](O)C1(C)C
inactive: [1] 35.2% | [2] 18.9% | [3] 38.9% | [4] 36.2% | [5] 29.9% | [6] 15.6%

O=C(c1cc(O)c(O)c(O)c1)c1ccc(O)c(O)c1O
inactive: [1] 12.9% | [2] 5.95% | [3] 11.3% | [4] 5.2% | [5] 14.1% | [6] 32.8%

CCN=C(N)CSS(=O)(=O)O
inactive: [1] -1.9% | [2] -28.1% | [3] -32.8% | [4] -4.6% | [5] -22% | [6] -16.7%

COc1ccc(C(=O)CC(Sc2ccccc2N)c2ccc(OC)cc2)cc1 (stereo unspecified)
inactive: [1] -16.6% | [2] -17.9% | [3] 8.95% | [4] -10% | [5] 6.3% | [6] -7.3%

COc1ccc2ccccc2c1C1OC(=O)c2ccccc21 (stereo unspecified)
inactive: [1] 37.8% | [2] 24.6% | [3] 51.7% | [4] 33.4% | [5] 25.2% | [6] 52.5%

COC1=C(OC)CCC(/C(C#N)=C/c2ccc(OC)c(OC)c2)=C1
inactive: [1] 18.8% | [2] -3.45% | [3] -10% | [4] -11.8% | [5] -0.9% | [6] 25.4%

ON1c2ccc3ccccc3c2C=CC1(c1ccccc1)c1ccccc1
inactive: [1] -12.7% | [2] -2.75% | [3] -12.6% | [4] 23.2% | [5] 16.5% | [6] 10.9%

COc1cccc2c(=O)c3c(oc12)CCC(C)C3 (stereo unspecified)
inactive: [1] -10.6% | [2] 4.35% | [3] 5.85% | [4] -35.7% | [5] -14.8% | [6] -9.4%

O=C1OC2c3ccccc3CC1C2CO (stereo unspecified)
inactive: [1] 20.9% | [2] 4.7% | [3] 7.55% | [4] 9.25% | [5] 2% | [6] -4.45%

O=c1oc2ccc(Cl)cc2c(OCCO)c1Cl
inactive: [1] -5.2% | [2] 4.55% | [3] -4.45% | [4] -0.5% | [5] -5.95% | [6] -1.15%

CC(=O)OC(C)CCl (stereo unspecified)
inactive: [1] -27.6% | [2] -48.1% | [3] -34% | [4] 2.6% | [5] -17.7% | [6] -14.2%

COc1ccc(COC(=O)Oc2ccc(Cl)cc2)cc1OC
active: [1] 93.8% | [4] 79.8% | [5] 90.5% | [6] 94.8%
inactive: [2] 63.3% | [3] 50.7%

O=C(O)c1cc(=O)[nH]c(=O)[nH]1.[Cu+2]
inactive: [1] -15.8% | [2] 8.7% | [3] -18.4% | [4] -35.3% | [5] -30.4% | [6] -16.2%
